Measurements as given in PubChem BioAssay (NCI).
This is part of a sample that, as a whole, favours compounds with a hit. Of some 79,000 tested, about 15% had one in any assay. Calls of active or inactive are those of the source. Rule as the data show it: active = growth inhibition above about 70%; inactive = the rest.

Experiments:
[1] = NCI Yeast Anticancer Drug Screen. Data for the rad52 strain (AID 147);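 also: 0% = growth of vehicle-treated control cultures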; conditions: S. cerevisiae rad52 mutant growth inhibition, hits give high values
Method in brief: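 Yeast strain carrying a DNA damage repair alteration was exposed to test compounds. Growth inhibition was measured relative to vehicle-treated controls.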

[2] = NCI Yeast Anticancer Drug Screen. Data for the wt1 strain (AID 149);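 also: 0% = growth of vehicle-treated wt1 cultures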; conditions: S. cerevisiae wt1 strain (SPY 50644) growth inhibition, hits give high values
Method in brief: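 Measured: growth of wt1 yeast under compound versus vehicle treatment, reported as inhibition.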

[3] = NCI Yeast Anticancer Drug Screen. Data for the rad50EPP+ strain (AID 151);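 also: 0% = growth of vehicle-treated control cultures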; conditions: S. cerevisiae rad50 mutant strain, hits give high values
Method in brief: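 Yeast strain carrying rad50 alteration (rad50EPP+) exposed to compounds; growth inhibition measured relative to vehicle-treated controls.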

[4] = NCI Yeast Anticancer Drug Screen. Data for the rad50 strain (AID 155);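 also: 0% = growth of vehicle-only cultures of the same strain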; conditions: S. cerevisiae rad50 strain growth inhibition, hits give high values
Method in brief: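 Growth of the mutant yeast was measured after compound exposure and referenced to vehicle-treated cultures.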

[5] = NCI Yeast Anticancer Drug Screen. Data for the mec2-1 strain (AID 157); conditions: S. cerevisiae mec2-1 strain, hits give high values
Method in brief: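 mec2-1 yeast strain, carrying an alteration in DNA damage repair or cell cycle control, was exposed to compounds; growth inhibition was measured relative to vehicle-treated controls.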

[6] = NCI Yeast Anticancer Drug Screen. Data for the rad14 strain (AID 159);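 also: 0% = growth of vehicle-treated control cultures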; conditions: S. cerevisiae rad14 strain growth inhibition, hits give high values
Method in brief: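 Here, inhibition of yeast growth was measured after compound exposure, using a strain with a genetic defect in DNA damage repair and vehicle-treated cultures as the reference.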

[7] = NCI Yeast Anticancer Drug Screen. Data for the sgs1 mgt1 strain (AID 161);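 also: 0% = growth of cultures given vehicle only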; conditions: S. cerevisiae sgs1 mgt1 strain, hits give high values
Method in brief: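 Growth of a repair-deficient yeast mutant was monitored after compound treatment and expressed as inhibition relative to vehicle-treated cultures.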

[8] = NCI Yeast Anticancer Drug Screen. Data for the CLN2oe strain (AID 163);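 also: 0% = growth of vehicle-only control cultures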; conditions: S. cerevisiae CLN2oe strain, hits give high values
Method in brief: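 Yeast cells carrying a defined cell-cycle control alteration were exposed to test compounds. Growth inhibition was scored against vehicle-treated control cultures.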

[9] = NCI Yeast Anticancer Drug Screen. Data for the cln2 rad14 strain (AID 165);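 also: 0% = growth equal to vehicle treated cultures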; conditions: S. cerevisiae cln2 rad14 strain, hits give high values
Method in brief: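 Yeast carrying cln2 and rad14 alterations (cell cycle control and DNA damage repair) were exposed to compounds. Growth inhibition was measured against vehicle-treated controls.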

[10] = NCI Yeast Anticancer Drug Screen. Data for the bub3 strain (AID 167); conditions: S. cerevisiae bub3 mutant strain, hits give high values
Method in brief: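 Whole-cell yeast assay. The mutant strain was incubated with compounds, and growth inhibition was determined by comparison with vehicle-treated cells.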

[11] = NCI Yeast Anticancer Drug Screen. Data for the wt2 strain (AID 169);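 also: 0% = growth of vehicle-treated yeast cultures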; conditions: S. cerevisiae wt2 strain growth inhibition, hits give high values
Method in brief: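 Yeast cells were exposed to test compounds, and growth inhibition was measured relative to vehicle-treated controls.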

[12] = NCI Yeast Anticancer Drug Screen. Data for the sgs1 strain (AID 173);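 also: 0% = growth of vehicle-only control cultures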; conditions: S. cerevisiae sgs1 mutant, hits give high values
Method in brief: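 Yeast mutant strains carrying defined defects in DNA damage repair or cell cycle control were exposed to test compounds. Growth inhibition was scored against vehicle-treated controls.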

[13] = NCI Yeast Anticancer Drug Screen. Data for the mlh1 rad18 strain (AID 175); conditions: S. cerevisiae mlh1 rad18 strain growth inhibition, hits give high values
Method in brief: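 Growth inhibition of the yeast strain was measured after compound exposure and expressed relative to vehicle-treated controls. The strain carries defined defects in DNA damage repair.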

[14] = NCI Yeast Anticancer Drug Screen. Data for the rad18 strain (AID 177); conditions: S. cerevisiae rad18 mutant growth inhibition, hits give high values
Method in brief: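 Yeast carrying a defined DNA damage repair alteration were exposed to compounds. Growth inhibition was expressed relative to vehicle-treated controls.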

[15] = NCI Yeast Anticancer Drug Screen. Data for the mlh1 strain (AID 171);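 also: 0% = growth of vehicle-treated control cultures of the same strain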; conditions: S. cerevisiae mlh1 strain growth inhibition, hits give high values
Method in brief: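 Yeast carrying a defined genetic alteration in DNA damage repair or cell cycle control were exposed to test compounds. Growth inhibition was measured relative to vehicle-treated controls.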

[16] = at 5.0 µM (retest, dose inferred, filed as 0.5)
[17] = at 50.0 µM (retest, dose inferred, filed as 5.0)

Measured: growth inhibition

N#C/C(=C\c1ccccc1)c1ccccc1F
inactive: [1]; at 1.2 µM -1% | [1]; at 3.7 µM -3% | [1]; at 11.0 µM -2% | [1]; at 33.0 µM -1% | [1]; at 100.0 µM 3% | [2]; at 1.2 µM 1% | [2]; at 3.7 µM 1% | [2]; at 11.0 µM 2% | [2]; at 33.0 µM 1% | [2]; at 100.0 µM 1% | [3]; at 1.2 µM 2% | [3]; at 3.7 µM 2% | [3]; at 11.0 µM 9% | [3]; at 33.0 µM 16% | [3]; at 100.0 µM 21% | [4]; at 1.2 µM -4% | [4]; at 3.7 µM 3% | [4]; [16] 6% | [4]; at 11.0 µM -2% | [4]; at 33.0 µM 2% | [4]; at 50.0 µM 44.1% | [4]; at 100.0 µM 10% | [5]; at 1.2 µM 2% | [5]; at 3.7 µM 0% | [5]; [16] -11% | [5]; at 11.0 µM 4% | [5]; at 33.0 µM -4% | [5]; [17] 69% | [5]; at 50.0 µM 41.7% | [5]; at 100.0 µM -4% | [6]; at 1.2 µM -2% | [6]; at 3.7 µM -1% | [6]; at 11.0 µM 1% | [6]; at 33.0 µM 1% | [6]; at 100.0 µM 5% | [7]; [16] -8% | [7]; at 50.0 µM 45.9% | [8]; at 1.2 µM 13% | [8]; at 3.7 µM 9% | [8]; at 11.0 µM 11% | [8]; at 33.0 µM 14% | [8]; at 100.0 µM 8% | [9]; [16] -10% | [9]; [17] 17% | [9]; at 50.0 µM 6.15% | [10]; at 1.2 µM -31% | [10]; at 3.7 µM -21% | [10]; [16] -17% | [10]; at 11.0 µM -6% | [10]; at 33.0 µM -10% | [10]; at 50.0 µM 34.9% | [10]; at 100.0 µM -7% | [11]; at 1.2 µM -3% | [11]; at 3.7 µM -2% | [11]; at 11.0 µM -1% | [11]; at 33.0 µM -1% | [11]; at 100.0 µM 4% | [12]; at 1.2 µM -1% | [12]; at 3.7 µM -1% | [12]; at 11.0 µM 1% | [12]; at 33.0 µM 1% | [12]; at 100.0 µM 2% | [13]; [16] 22% | [13]; at 50.0 µM 67% | [14]; at 1.2 µM -2% | [14]; at 3.7 µM -5% | [14]; at 11.0 µM -7% | [14]; at 33.0 µM -14% | [14]; at 100.0 µM -15%
active: [4]; [17] 89% | [7]; [17] 90% | [10]; [17] 88% | [13]; [17] 96%

CCCCCCCCCCCCCCCCNC(=O)/C(=C\c1ccc(Cl)c(Cl)c1)NC(=O)c1ccccc1
inactive: [1]; at 1.2 µM 21% | [1]; at 3.7 µM 8% | [1]; at 11.0 µM 18% | [1]; at 33.0 µM 11% | [2]; at 1.2 µM -41% | [2]; at 3.7 µM -2% | [2]; at 11.0 µM -4% | [2]; at 33.0 µM -6% | [2]; at 100.0 µM 9% | [3]; at 1.2 µM 2% | [3]; at 3.7 µM 6% | [3]; at 11.0 µM 6% | [3]; at 33.0 µM 34% | [4]; at 1.2 µM -2% | [4]; at 3.7 µM 0% | [4]; [16] 14% | [4]; at 11.0 µM -2% | [4]; at 33.0 µM -4% | [4]; at 100.0 µM 49% | [5]; at 1.2 µM 11% | [5]; at 3.7 µM -5% | [5]; [16] 8% | [5]; at 11.0 µM -7% | [5]; at 33.0 µM -2% | [5]; [17] 29% | [5]; at 100.0 µM 33% | [6]; at 1.2 µM -1% | [6]; at 3.7 µM 0% | [6]; at 11.0 µM -4% | [6]; at 33.0 µM 4% | [6]; at 100.0 µM 43% | [7]; [16] -5% | [7]; [17] 13% | [7]; at 50.0 µM 55% | [8]; at 1.2 µM -11% | [8]; at 3.7 µM -7% | [8]; at 11.0 µM -6% | [8]; at 33.0 µM -13% | [8]; at 100.0 µM 52% | [9]; [16] 46% | [9]; [17] -10% | [9]; at 50.0 µM 59.2% | [10]; at 1.2 µM -3% | [10]; at 3.7 µM -4% | [10]; [16] 3% | [10]; at 11.0 µM -6% | [10]; at 33.0 µM -7% | [10]; [17] 43% | [11]; at 1.2 µM 0% | [11]; at 3.7 µM 1% | [11]; at 11.0 µM 0% | [11]; at 33.0 µM 5% | [11]; at 100.0 µM 69% | [15]; at 1.2 µM 0% | [15]; at 3.7 µM -1% | [15]; at 11.0 µM -3% | [15]; at 33.0 µM -5% | [15]; at 100.0 µM 47% | [13]; [16] 10% | [13]; [17] 31% | [14]; at 1.2 µM 7% | [14]; at 3.7 µM 7% | [14]; at 11.0 µM 26% | [14]; at 33.0 µM 24% | [14]; at 100.0 µM 67%
active: [1]; at 100.0 µM 77% | [3]; at 100.0 µM 74% | [4]; [17] 75% | [4]; at 50.0 µM 93.2% | [5]; at 50.0 µM 94.2% | [10]; at 50.0 µM 88.8% | [10]; at 100.0 µM 87% | [13]; at 50.0 µM 89.2%
